The panel holds about 83,000 compounds, 20% with a hit somewhere; the sample as a whole holds those more often.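 Each cell line was grown in a 96-well plate and treated with one concentration of compound for 48 hours. Values below 10 were considered active.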 A number with no mark means an inactive call. The source made the active and inactive calls.

What all share (experiment): NCI-60 one-dose screen, 48 h (100 = growth as untreated, 0 = no growth, -100 = all killed)
One assay concerns NCI-H23 lung. To be noted: 10 µM unless noted.
The test system of another assay is NCI-H322M lung. The following applies: 10 µM unless noted.
A further assay relates to HOP-62 NSCLC. The following applies: 10 µM unless noted.
Another assay concerns COLO 205 colon. The following applies: 10 µM.
Another assay deals with K-562 leukemia. The following applies: 10 µM unless noted.
Another assay relates to SF-295 CNS. To be noted: 10 µM unless noted.
Another assay relates to M14 melanoma. To be noted: 10 µM unless noted.
A further assay concerns LOX IMVI melanoma. To be noted: 10 µM unless noted.
For another assay, the system named is A498 renal. The following applies: 10 µM unless noted.
The subject of the next assay is MOLT-4 leukemia. To be noted: 10 µM.
The subject of a further assay is RPMI-8226 leukemia. The following applies: 10 µM unless noted.
A further assay relates to SK-OV-3 ovarian. To be noted: 10 µM unless noted.
Another assay relates to HCT-116 colon. To be noted: 10 µM unless noted.
In the next assay the test system is NCI-H522 lung. To be noted: 10 µM unless noted.
For a further assay, the system named is SK-MEL-2 melanoma. To be noted: 10 µM unless noted.
A further assay deals with EKVX NSCLC. To be noted: 10 µM unless noted.
The next assay has as its system CAKI-1 renal. The following applies: 10 µM unless noted.
A further assay has as its system U251 CNS. To be noted: 10 µM unless noted.
In another assay the test system is NCI-H226 lung. The following applies: 10 µM unless noted.

For the compound `C[C@]12C[C@H](O)[C@H]3[C@@H](CCC4=CC(=O)CC[C@@]43C)[C@@H]1CC[C@@H]2O`, the growth in the assay on NCI-H23 lung was 103%; with NCI-H322M lung, 110%; in the assay on HOP-62 NSCLC, 105%; with COLO 205 colon it was 99.8%; with K-562 leukemia, 104%; with SF-295 CNS, 85.6%. Further, the growth in the assay with M14 melanoma was 98.4%; in the assay on LOX IMVI melanoma, 96%; in the assay with A498 renal it was 116%; with MOLT-4 leukemia it was 103%; in the assay on RPMI-8226 leukemia it was 98.3%; in the assay with SK-OV-3 ovarian, 105%. Moreover, the growth in the assay with HCT-116 colon is 101%.

In the case of `Cc1nnc([S-])s1.[Au+].c1ccc([PH+](c2ccccc2)c2ccccc2)cc1`, the growth with NCI-H23 lung is 12.2%; in the assay with NCI-H322M lung, 84.2%; with HOP-62 NSCLC, 28.2%; with NCI-H522 lung it was -75.3% (active); with K-562 leukemia it was 1.12% (active); in the assay with SF-295 CNS, 75%. Moreover, the growth in the assay on M14 melanoma was -2.48% (active); in the assay with LOX IMVI melanoma, -60.6% (active); in the assay on SK-MEL-2 melanoma, -12.2% (active); in the assay with EKVX NSCLC, 56.4%; in the assay with CAKI-1 renal it was -26.8% (active); with A498 renal, 25.1%. For the same compound, the growth is -9.08% (active) with MOLT-4 leukemia, -1.82% (active) with RPMI-8226 leukemia and -60.1% (active) with HCT-116 colon.

For `Cn1cnnc1[S-].[Au+].c1ccc([PH+](c2ccccc2)c2ccccc2)cc1`, the growth with NCI-H23 lung is 15.8%; with NCI-H322M lung, 89%; in the assay with HOP-62 NSCLC it was 25.1%; in the assay with NCI-H522 lung, -75% (active); with COLO 205 colon, -10% (active); in the assay with K-562 leukemia, 1.84% (active). The growth in the assay on SF-295 CNS is 78.8%; with M14 melanoma, -11.9% (active); with U251 CNS it was -43.1% (active); with SK-MEL-2 melanoma, 0.754% (active); with A498 renal it was 64.7%; in the assay on MOLT-4 leukemia, -9.25% (active). For the same compound, the growth in the assay with RPMI-8226 leukemia is -3.32% (active); in the assay on HCT-116 colon, 3.71% (active).

In the case of `Oc1c(Br)cc(Br)cc1Br.[Cu+2]`, the growth in the assay on NCI-H23 lung was 104%; with NCI-H322M lung, 88.3%; in the assay with HOP-62 NSCLC it was 121%; with NCI-H522 lung, 88.7%; in the assay on K-562 leukemia, 107%; in the assay with SF-295 CNS, 97.6%. Also, the growth is 103% with M14 melanoma; 89% with LOX IMVI melanoma; 95.3% in the assay with SK-MEL-2 melanoma; 106% with A498 renal; 92.1% in the assay with MOLT-4 leukemia; 94.3% in the assay with SK-OV-3 ovarian. Also, in the assay with HCT-116 colon, the growth is 98.4%.

As for `C/C1=C/C(=O)O[C@@H]2C[C@@H](CC[C@H](C)/C=C\C=C\CC1)O[C@@](OCCc1ccccc1)([C@@H]1CSC(=O)N1)C2`, the growth is 35.1% with NCI-H23 lung; 27.8% in the assay on NCI-H322M lung; -15.8% (active) in the assay with HOP-62 NSCLC; 7.26% (active) with NCI-H522 lung; 36.3% with K-562 leukemia; 17.7% with SF-295 CNS. Besides, the growth in the assay with LOX IMVI melanoma was 4.46% (active); with SK-MEL-2 melanoma it was 67.7%; in the assay with EKVX NSCLC it was 1.32% (active); with CAKI-1 renal, -74.3% (active); in the assay with A498 renal, -29.1% (active); in the assay with MOLT-4 leukemia, 61.4%. Also, the growth in the assay with RPMI-8226 leukemia was 46.7%; with SK-OV-3 ovarian, -32.3% (active); in the assay with HCT-116 colon, 33.5%.

Take `O=C(O)CNC(=O)c1ccccc1`: the growth in the assay with NCI-H226 lung was 109%; in the assay with HOP-62 NSCLC, 93.4%; with COLO 205 colon, 104%; in the assay on SF-295 CNS, 104%; in the assay on M14 melanoma it was 99.4%; in the assay on SK-MEL-2 melanoma, 97.2%. The growth was 83.2% with CAKI-1 renal, 85% in the assay with A498 renal, 92.2% in the assay on RPMI-8226 leukemia and 104% with SK-OV-3 ovarian.

Regarding `NC(=O)OCC(CO)(c1ccccc1)c1ccccc1`, the growth in the assay with NCI-H226 lung was 96.2%; in the assay on HOP-62 NSCLC, 94.9%; with NCI-H522 lung, 98.8%; in the assay on K-562 leukemia, 108%; in the assay with SF-295 CNS, 93.5%; with M14 melanoma, 99.5%. Further, the growth with LOX IMVI melanoma was 98.7%; in the assay on SK-MEL-2 melanoma, 110%; in the assay on CAKI-1 renal, 91.8%; in the assay with A498 renal it was 81.7%; in the assay with MOLT-4 leukemia, 98.7%; in the assay on RPMI-8226 leukemia, 98.4%. Moreover, the results for the growth in the assay with SK-OV-3 ovarian and in the assay with HCT-116 colon were 99.1% and 92.1%, respectively.

Consider `C/C(=N/OC(=O)N(C)C)c1ccc(Cl)cc1Cl`, for which the growth with NCI-H226 lung was 104%; with HOP-62 NSCLC, 98.2%; in the assay on NCI-H522 lung, 83.6%; in the assay with COLO 205 colon, 110%; in the assay with K-562 leukemia, 106%; with SF-295 CNS, 98.6%. Also, the growth in the assay with SK-MEL-2 melanoma is 88.8%; with CAKI-1 renal, 96.6%; in the assay with A498 renal, 90.9%; with MOLT-4 leukemia, 90%; in the assay with RPMI-8226 leukemia, 103%; in the assay on SK-OV-3 ovarian, 94.6%. Besides, the growth in the assay on HCT-116 colon was 99.1%.

Take `CCOC(=O)C1(c2ccccc2)CCN(CC(=O)c2ccc(NC(C)=O)cc2)CC1`: the growth was 107% with NCI-H226 lung; 99.9% in the assay on HOP-62 NSCLC; 103% in the assay with COLO 205 colon; 122% with K-562 leukemia; 110% with SF-295 CNS; 93.6% in the assay with M14 melanoma. Also, the growth was 88.8% in the assay with LOX IMVI melanoma; 89.2% with SK-MEL-2 melanoma; 102% with EKVX NSCLC; 95.4% with CAKI-1 renal; 94.5% in the assay with A498 renal; 102% with MOLT-4 leukemia. The growth with RPMI-8226 leukemia was 88.3%; with SK-OV-3 ovarian it was 101%; in the assay on HCT-116 colon it was 97.7%.

Turning to `CC(=O)OC1CCC2(C)C(=CCC3C4CC(CN5CC5)C(=O)C4(C)CCC32)C1` (stereo not drawn), the growth with NCI-H226 lung is 97.7%; with HOP-62 NSCLC it was 121%; in the assay with NCI-H522 lung it was -78.4% (active); with COLO 205 colon, 89.2%; with SF-295 CNS, 95.5%; with M14 melanoma, 93.4%. In addition, the growth in the assay on LOX IMVI melanoma was 44.1%; with SK-MEL-2 melanoma it was 106%; with CAKI-1 renal, 88%; with A498 renal, 86.7%; in the assay on MOLT-4 leukemia, 15.6%; with RPMI-8226 leukemia, -17% (active). The growth in the assay on SK-OV-3 ovarian was 98.2%.

For `CCOP(=O)(OCC)Oc1ccc(Sc2ccc(OP(=O)(OCC)OCC)cc2)cc1`, the growth in the assay with NCI-H226 lung was 101%; in the assay with HOP-62 NSCLC, 93.2%; with NCI-H522 lung, 91.2%; in the assay with COLO 205 colon, 110%; with K-562 leukemia, 102%; in the assay with SF-295 CNS, 97.5%. For the same compound, the growth was 107% in the assay on LOX IMVI melanoma; 94% with SK-MEL-2 melanoma; 93.1% in the assay with CAKI-1 renal; 85.2% in the assay with A498 renal; 93.8% in the assay on MOLT-4 leukemia; 90% in the assay on RPMI-8226 leukemia. Also, the growth in the assay with SK-OV-3 ovarian was 103%; in the assay with HCT-116 colon, 100%.

With `CNC(=O)O/N=C(/C)c1ccc(Cl)cc1`, the growth in the assay with NCI-H226 lung was 92.1%; in the assay with HOP-62 NSCLC, 99.4%; in the assay on NCI-H522 lung, 96.5%; in the assay on COLO 205 colon, 107%; in the assay on K-562 leukemia, 92.9%; in the assay with SF-295 CNS, 101%. The growth in the assay with LOX IMVI melanoma was 106%; in the assay with SK-MEL-2 melanoma it was 97.2%; with CAKI-1 renal, 98.2%; in the assay with A498 renal it was 92.2%; in the assay on MOLT-4 leukemia, 93.9%; in the assay on RPMI-8226 leukemia, 96.3%. The growth is 96.8% in the assay on SK-OV-3 ovarian and 99.9% with HCT-116 colon.

Values taken from PubChem BioAssay (NCI).
